From PubChem BioAssay (EPA / NIEHS)
Results filed as inconclusive are left out. More than one record can exist for a structure, and the calls need not agree. Calls of active or inactive are those of the source. The calls were made as follows: active = hit-call score of the fitted dose curve at least 0.9, where 1 is the maximum; inconclusive = response in the unintended direction; inactive = score below 0.9.

What follows are compounds tested against rat Monoamine Oxidase, MAO-B, Central (MAOBC), Maob (gene 25750) (UniProt P19643) (assay: NVS_ENZ_rMAOBC: NovaScreen (NVS) Enzymatic Assay for rat Monoamine Oxidase, MAO-B, Central (MAOBC) (AID 2283238)).
Chain of rat Monoamine Oxidase, MAO-B, Central (MAOBC), Maob (gene 25750) (P19643 whole entry, looked up): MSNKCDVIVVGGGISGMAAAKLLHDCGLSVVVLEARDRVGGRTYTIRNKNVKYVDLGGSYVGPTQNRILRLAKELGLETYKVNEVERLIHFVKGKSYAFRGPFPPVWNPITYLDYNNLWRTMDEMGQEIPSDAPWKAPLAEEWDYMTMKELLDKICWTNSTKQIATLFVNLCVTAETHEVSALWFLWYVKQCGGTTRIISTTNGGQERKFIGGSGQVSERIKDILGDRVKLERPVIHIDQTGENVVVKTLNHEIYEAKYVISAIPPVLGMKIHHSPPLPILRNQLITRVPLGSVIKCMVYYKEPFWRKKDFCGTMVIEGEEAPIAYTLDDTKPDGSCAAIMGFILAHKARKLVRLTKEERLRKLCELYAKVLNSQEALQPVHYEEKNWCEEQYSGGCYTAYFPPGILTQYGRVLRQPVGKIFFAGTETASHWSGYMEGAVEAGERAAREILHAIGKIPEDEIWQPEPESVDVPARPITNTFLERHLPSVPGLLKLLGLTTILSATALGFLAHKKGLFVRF
Procedure: NVS_ENZ_rMAOBC is a biochemical, single-readout assay that uses extracted gene-proteins from Rat brain in a tissue-based cell-free assay. Measurements were taken 1.17 hours after chemical dosing in a 96-well plate.NVS_ENZ_rMAOBC is one of one assay component(s) measured or calculated from the NVS_ENZ_rMAOBC assay. It is designed to make measurements of enzyme activity, a form of enzyme reporter, as detected with scintillation counting signals by Lysate-based radiodetection technology.Data from the assay component NVS_ENZ_rMAOBC was analyzed into 1 assay endpoint. This assay endpoint, NVS_ENZ_rMAOBC, was analyzed in the positive analysis fitting direction relative to DMSO as the negative control and baseline of activity. Using a type of enzyme reporter, loss-of-signal activity can be used to understand changes in the enzymatic activity as they relate to the gene Maob. Furthermore, this assay endpoint can be referred to as a primary readout, because this assay has produced multiple assay endpoints where this one serves a enzymatic activity function. To generalize the intended target to other relatable targets, this assay endpoint is annotated to the oxidoreductase intended target family, where the subfamily is monoamine oxidase.
Binding assays used specific radioligands (tritiated, iodinated) with non-radioactive competitive displacement ligands in agonist or antagonist protocols (as indicated) and various reference compounds and inhibitors to titrate specific binding to receptors and transporters. Most enzyme assays (CYPs, kinases, phosphatases, proteases, HDACs) used recombinant protein and specific substrates (fluorescence mostly, some colorimetric and radioactive) and inhibitors, followed by a biochemical separation of substrate and product. All assays for the biochemical HTS were initially run in duplicate at a single concentration (10 uM for CYP450 assays and 25 uM for all others). Assay-chemical combinations meeting a pre-defined threshold (e.g., 30% inhibition and other criteria defined below) were then run in singleton concentration-response format with maximum concentration of 20 uM for CYPs and 50 uM for all others. Each assay was run with positive and negative controls, and concurrent controls on every plate. The follow-up (secondary) screen tested active chemical-pairs in concentration series, as well as a few additional assays not tested in the primary screen, some selected negative inactives, and several cases re-run in the concentration series for confirmatory purposes.
For O=C(O)c1ccccc1C(c1ccc(O)cc1)c1ccc(O)cc1, the outcome was “inactive”.
NCc1cccc(C2CCN(C(=O)c3ccc(C#Cc4ccccc4F)o3)CC2)c1 was tested, and the AC50 was 11.2 µM (active).
With Nc1ccc2c(c1)C(=O)c1ccccc1C2=O the outcome was “inactive”.
CC/C(=C\C(=N/O)C(N)=O)C(C)[N+](=O)[O-] (stereo not given) was tested, and the AC50 was 37.8 µM (active).
In the case of CN(C)C(=O)Nc1ccc(Cl)c(Cl)c1, the outcome is reported as “inactive”.
O=C(O)c1cccc(N(Cc2cccnc2)c2ccc(OC(F)F)c(OC(F)F)c2)c1 was tested, and the outcome was “inactive”.
In the case of O=C(O)Cc1cc(I)c(Oc2cc(I)c(O)c(I)c2)c(I)c1, the outcome is reported as “inactive”.
In the case of NC(=O)N(O)[C@@H]1COc2cc(OCc3ccccc3)ccc21, the AC50 is reported as 12.2 µM (active).
With CCCCCCCCOC(=O)c1cc(O)c(O)c(O)c1 the outcome was “inactive”.
With CCCCCCCCCCCC[N+](C)(C)C the AC50 was 9.12 µM (active).
In the case of Oc1ccc(C(c2ccc(O)cc2)C(Cl)(Cl)Cl)cc1, the outcome is reported as “inactive”.
With c1ccc2n[nH]nc2c1 the AC50 was 25 µM (active) and the outcome was “inactive”.
With CCN(CC)CCOc1ccc(C(=C(Cl)c2ccccc2)c2ccccc2)cc1 the AC50 was 12.4 µM (active) [middle of 4 runs].
With N[C@@H](Cc1cc(I)c(Oc2ccc(O)c(I)c2)c(I)c1)C(=O)O the outcome was “inactive”.
With C=CN1CCCC1=O the outcome was “inactive”.
In the case of Nc1ccc(Nc2ccccc2)cc1, the AC50 is reported as 10.4 µM (active).
In the case of O=C(CCCCCCCCc1cccnc1)N1CCC(C=C(c2ccccc2)c2ccccc2)CC1, the outcome is reported as “inactive”.
N=C(N)c1ccc(OCCCCCOc2ccc(C(=N)N)cc2)cc1 was tested, and the AC50 was 0.0798 µM (active).
CCc1cc(SCc2sc(-c3ccc(C(F)(F)F)cc3)nc2CN2CCN(c3ccc(OC)cc3)CC2)ccc1OCC(=O)O was tested, and the AC50 was 15 µM (active).
In the case of Cc1oc(-c2ccccc2)nc1CCOc1ccc(C[C@H](Nc2ccccc2C(=O)c2ccccc2)C(=O)O)cc1, the AC50 is reported as 25 µM (active).
For O=C(c1ccc(O)cc1O)c1ccc(O)cc1O, the AC50 was 12.9 µM (active).
CCCOC(=O)c1cc(O)c(O)c(O)c1 was tested, and the outcome was “inactive”.
O=C1c2ccccc2C(=O)N1CCc1noc(-c2ccc(CN3CCCCCC3)s2)n1 was tested, and the AC50 was 12.5 µM (active).
In the case of CCC(C)(C)C1CCC(O)CC1 (stereo not given), the outcome is reported as “inactive”.
With CCCCC(CC)CN1C(=O)C2C3C=CC(C3)C2C1=O (stereo not given) the outcome was “inactive”.
With COc1ccc([N+](=O)[O-])cc1N the AC50 was 25 µM (active).
With CCc1ccc(CCOc2ccc(CC3SC(=O)NC3=O)cc2)nc1 (stereo not given) the AC50 was 6 µM (active).
In the case of O=c1ccc2ccccc2o1, the AC50 is reported as 12.5 µM (active).
With O=C(O)c1ccccc1 the outcome was “inactive”.
For Fc1ccccc1[C@@H](F)COC1CCC(Nc2ncnc3[nH]ncc23)CC1 (stereo not given in full), the AC50 was 18.6 µM (active).
For CN1CCN(Cc2cc(-c3ccc4[nH]c(=O)oc4c3)co2)[C@@H](c2ccc(F)cc2)C1, the AC50 was 10.6 µM (active).
In the case of CC(O)CC(C)(C)O (stereo not given), the outcome is reported as “inactive”.
With CCOC(=O)c1ccc(O)cc1 the outcome was “inactive”.
In the case of COc1ccc(OC(F)(F)F)cc1CN[C@H]1CCCN[C@H]1c1ccccc1, the outcome is reported as “inactive”.
With CC(Cc1ccc(C(C)(C)C)cc1)CN1C[C@@H](C)O[C@@H](C)C1 (stereo not given in full) the AC50 was 14.1 µM (active).
In the case of O=C(O)c1cccc(C[C@@H]2COc3ccc(OCc4nc5cc(F)ccc5s4)cc3[C@@H]2O)c1, the AC50 is reported as 17.8 µM (active).
In the case of O=[N+]([O-])c1ccc(O)cc1, the AC50 is reported as 18.1 µM (active).
With CSC(=O)c1cccc2nnsc12 the AC50 was 25 µM (active).
CCOC(=O)c1ccc(C2CCC(NC[C@H](O)COc3ccc(O)c(NS(C)(=O)=O)c3)CC2)cc1 (stereo not given in full) was tested, and the AC50 was 10.2 µM (active).
